Only some compounds are listed: those with a hit (about 6.5% of all), similar ones and a draw of the others.
VACV mCherry inh: vaccinia inhibition (mCherry reporter); AID 720579; Vaccinia virus mCherry reporter infection, fluorescence; 310,000 tested, 0.63% active; Potency, µM (titrated, usually from 36.5 µM), inactives show at the highest dose activity change, negative = inhibition, most hits filed as inhibitors; calls by dose curve; tested in A549 cells; further: potency means the concentration at half of the fitted maximal effect; nearly all actives have a fitted effect of over 35% in size
VACV Venus inh: inhibitors of vaccinia virus (Venus reporter). Vaccinia virus Venus reporter expression, fluorescence. Potency, µM (highest dose often 36.5 µM), inactives show at the highest dose activity change, negative = inhibition, actives largely listed as inhibitors. 330,000 tested, 0.46% active. AID 720580; calls by dose curve; tested in A549 cells; further: potency means the concentration at half of the fitted maximal effect; nearly all actives have a fitted effect of over 30% in size
Lassa entry inh: blocks Lassa virus binding to or entry into cells; Lassa virus pseudotype entry inhibition, cell reporter; Potency, µM (doses to about 37.9 µM), for inactives: at the top dose activity change, negative = inhibition, most hits filed as inhibitors; 300,000 tested, 1.2% active; calls by dose curve; tested in HEK293 cells; further: potency means the concentration at half of the fitted maximal effect; nearly all actives have a fitted effect of over 50% in size
MARV entry inh: inhibitors of Marburg virus binding or cell entry. 300,000 tested, 1.8% active. Marburg virus pseudotyped entry inhibition, cell reporter. Potency, µM (doses to about 37.8 µM), inactives show at the highest dose activity change, negative = inhibition, most hits filed as inhibitors; calls by dose curve; tested in HEK293 cells; further: potency means the concentration at half of the fitted maximal effect
FMDV antiviral: blocks foot and mouth disease virus. FMDV antiviral cell-based qHTS. Potency, µM (series often up to 57.9 µM), for the others: at the top dose activity change, negative = inhibition, most hits filed as inhibitors. 410,000 tested, 1.2% active; calls by dose curve; tested in HEK293T cells; further: read-out not given here; potency means the concentration at half of the fitted maximal effect; nearly all actives have a fitted effect of over 45% in size
HCMV inh: human cytomegalovirus inhibition; activity change, negative = inhibition, % at 57.5 µM; AID 1259415; 410,000 tested, 4.5% active; HFF cells, HCMV-luciferase reporter, 72 h; stronger effect = lower value; in the data active means activity change below about -60%; inconclusive means no clear call, values can overlap the other calls; inactive means above about -39%
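Luciferase read-out from HCMV-luciferase-infected HFFs (MOI 1 PFU/cell) 72 h post infection at 37C; compounds added after 16 h cell attachment; activity normalized between buffer-only basal and Salinomycin (10uM) inhibitor controls.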
Numbers without * were called inactive; ! = a repeat was not active; [ ] = remark or other dose. On the % scale 0 is the no-effect control and ±100 the full control effect.

What do the screens show for `Cc1c(C(=O)N2CCN(c3ccc(F)cc3)CC2)sc2ncnc(N3CCN(c4ccccn4)CC3)c12`?
VACV mCherry inh: -14%; VACV Venus inh: inconclusive; Lassa entry inh: inconclusive; MARV entry inh: inconclusive; FMDV antiviral: inconclusive; HCMV inh: -81*

What do the screens show for `COc1ccc(Cl)cc1C(=O)Nc1nc2ccccc2[nH]1`?
VACV mCherry inh: inactive; VACV Venus inh: -20%; Lassa entry inh: inconclusive; MARV entry inh: inconclusive; FMDV antiviral: 11µM*; HCMV inh: 1

How did CC(=O)Nc1nonc1-c1nnc(SCC(=O)Nc2cccc(F)c2)n1-c1ccccc1 do in these assays?
VACV mCherry inh: -4%; VACV Venus inh: -12%; Lassa entry inh: 4%[46.1 µM]; MARV entry inh: 4%[46.1 µM]; FMDV antiviral: -10%; HCMV inh: -15

How did O=C(Nc1ccc2c(c1)CCCN2C(=O)c1cccs1)c1ccccc1Cl do in these assays?
VACV mCherry inh: -6%; VACV Venus inh: 3%; Lassa entry inh: inconclusive; FMDV antiviral: -17%; HCMV inh: -67*

What do the screens show for `CCc1ccc(-c2cc(C)no2)cc1S(=O)(=O)N1CCOc2ccccc21`?
VACV mCherry inh: inactive; VACV Venus inh: -12%; Lassa entry inh: inconclusive; MARV entry inh: inconclusive; FMDV antiviral: inconclusive; HCMV inh: -74*

Results for COc1ccc(NC(=O)c2oc3ccc(S(=O)(=O)N4CCC5(CC4)OCCO5)cc3c2C)cc1 ?
Lassa entry inh: inconclusive; MARV entry inh: 21µM*!; FMDV antiviral: 13µM*; HCMV inh: -17

Results for CC(C)N1C(=O)C(O)(c2c[nH]c3ccccc23)c2ccccc21 (configuration not stated) ?
VACV mCherry inh: -4%; VACV Venus inh: -7%; Lassa entry inh: 2%[46.1 µM]; MARV entry inh: inconclusive; FMDV antiviral: -18%; HCMV inh: 28

Results for CC(C)C(NS(=O)(=O)c1c(Cl)cccc1Cl)C(=O)OCC(=O)c1c[nH]c2ccccc12 (configuration not stated) ?
VACV mCherry inh: inconclusive; VACV Venus inh: inconclusive; Lassa entry inh: inconclusive; MARV entry inh: inconclusive; FMDV antiviral: -25%; HCMV inh: 22

Results for Clc1ccc(-c2cc(-c3nnc4n3CCCCC4)c3ccccc3n2)cc1 ?
VACV mCherry inh: -16%; VACV Venus inh: -10%; Lassa entry inh: 6%; MARV entry inh: -7%; FMDV antiviral: inconclusive; HCMV inh: -72*

What do the screens show for `Cc1occc1C(=O)O/N=C(\N)c1ccc(Cl)cc1`?
VACV mCherry inh: inactive; VACV Venus inh: -14%; Lassa entry inh: inconclusive; MARV entry inh: inconclusive; FMDV antiviral: 34%; HCMV inh: 0

Results for O=[N+]([O-])c1ccc(Oc2ccc(S(=O)(=O)N3CCCCC3)cc2)cc1 ?
VACV mCherry inh: -13%; VACV Venus inh: -10%; Lassa entry inh: -9%; MARV entry inh: inconclusive; FMDV antiviral: inconclusive; HCMV inh: -63*

Results for CCOc1ccccc1CN1CCc2nc(N3CCN(c4ccccc4F)CC3)ncc2C1 ?
VACV mCherry inh: -28%; VACV Venus inh: inconclusive; Lassa entry inh: -18%[46.1 µM]; FMDV antiviral: 28µM*; HCMV inh: -64*

What do the screens show for `CN(C)C(=O)c1ccc(-c2ccc3ncnc(NCc4ccccc4)c3c2)cc1`?
FMDV antiviral: 18%

How did Cc1ccc(-c2cc(-c3ccccc3)cc(-c3ccccc3)[n+]2-c2ccccc2)cc1 do in these assays?
VACV mCherry inh: 8.9µM*; VACV Venus inh: 10µM*; FMDV antiviral: 7.1µM*; HCMV inh: -99*

What do the screens show for `NC(=S)N/N=C/c1ccc(-c2cccc([N+](=O)[O-])c2)o1`?
VACV mCherry inh: 4.5µM*; VACV Venus inh: 5µM*; Lassa entry inh: -2%; MARV entry inh: -26%; FMDV antiviral: -6%; HCMV inh: -19

What do the screens show for `CCCCN(Cc1ccccc1)S(=O)(=O)c1ccc2c(c1)CC(C)N2C(=O)CC` (configuration not stated)?
VACV mCherry inh: -13%; VACV Venus inh: -14%; Lassa entry inh: inconclusive; MARV entry inh: 7%[46.1 µM]; FMDV antiviral: 33%; HCMV inh: -7

Results for Brc1cccc(-c2nc3cccnc3nc2-c2cccc(Br)c2)c1 ?
FMDV antiviral: 0%; HCMV inh: 12

What do the screens show for `CCOC(=O)c1ccc(N2C(=O)c3[nH]nc(-c4ccc(OC)cc4)c3C2c2ccccc2Cl)cc1` (configuration not stated)?
VACV mCherry inh: inconclusive; VACV Venus inh: -22%; Lassa entry inh: 15%[46.1 µM]; MARV entry inh: 3%[46.1 µM]; FMDV antiviral: inconclusive; HCMV inh: 11

How did COc1cc2nc(N(C)C)c(CNCCc3c[nH]c4ccccc34)cc2c(OC)c1OC do in these assays?
VACV mCherry inh: -10%; VACV Venus inh: 2%; FMDV antiviral: 0%

What do the screens show for `Nc1ccccc1/C=C/c1ccnc2ccccc12`?
VACV mCherry inh: -29%; VACV Venus inh: inconclusive

What do the screens show for `COc1ccc(C(=O)Nc2ncnc3nc[nH]c23)cc1`?
VACV mCherry inh: -9%; VACV Venus inh: -14%

What do the screens show for `O=C(Cn1ncc2c3ccccc3n(Cc3ccc(Cl)cc3)c2c1=O)NCCCN1CCCC1=O`?
FMDV antiviral: -15%; HCMV inh: 1

Results for CC(C)(C)C1CCc2c(sc(NC(=O)c3cccc(Cl)c3)c2C(N)=O)C1 (configuration not stated) ?
VACV mCherry inh: inactive; VACV Venus inh: -10%; Lassa entry inh: 11%[46.1 µM]; MARV entry inh: 3%[46.1 µM]; FMDV antiviral: -2%; HCMV inh: -17

What do the screens show for `Cc1ccc(NC(=O)c2ccc3c(c2)CCN3S(C)(=O)=O)cc1`?
VACV mCherry inh: inactive; VACV Venus inh: -24%; FMDV antiviral: 39%; HCMV inh: 15

How did CN(C)c1nc(-c2ccccn2)nnc1-c1ccccc1 do in these assays?
VACV mCherry inh: 8.9µM*; VACV Venus inh: inconclusive; Lassa entry inh: inconclusive; MARV entry inh: inconclusive; FMDV antiviral: -2%; HCMV inh: -103*

How did CC(=O)c1ccc(F)c(-c2cc(C)cc3c2OC(CNC(=O)C(C)n2nc(C)cc2C)C3)c1 (configuration not stated) do in these assays?
VACV mCherry inh: -21%; VACV Venus inh: -1%; FMDV antiviral: -16%

What do the screens show for `O=C(Cc1c[nH]c2ccccc12)Nc1nnc(C2CC2)s1`?
VACV mCherry inh: inconclusive; VACV Venus inh: 20%; Lassa entry inh: 3.5µM*; MARV entry inh: inconclusive; FMDV antiviral: -1%; HCMV inh: -80*

What do the screens show for `CCOC(=O)C1CCCN(C(=O)c2ccc3c(c2)sc2nc(-c4cccc(OC)c4)cn23)C1` (configuration not stated)?
VACV mCherry inh: -3%; VACV Venus inh: -8%; Lassa entry inh: 2%[46.1 µM]; FMDV antiviral: 32µM*
